Assay results taken from PubChem BioAssay (Tox21).
Where “and” joins values, the source holds several entries; their conditions need not be identical. Equal entries are not always repeated. Records with an inconclusive call do not appear. Entries that show only a call come without a potency. More than one record can exist for a structure, and the calls need not agree. Calls of active or inactive are those of the source. Unless noted, the call rests on the fitted dose curve.

Legend:
[1] = Nuclear factor erythroid 2-related factor 2/antioxidant responsive element (Nrf2/ARE) small molecule agonists: qHTS cell viability counter screen in human keratinocytes (AID 1919968; active means well fitted curve in the direction sought with a large enough effect in the repeat runs; an effect the other way counts as inactive or inconclusive; further: nearly all actives have a fitted effect of over 55% in size)
How it was run: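 Viability counter-screen: KeratinoSens reporter cells, DMSO-delivered compounds, 23 h at 37 C, CellTiter-Fluor fluorescence.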

[2] = Nuclear factor erythroid 2-related factor 2/antioxidant responsive element (Nrf2/ARE) small molecule agonists: luciferase reporter gene qHTS assay in human keratinocytes (AID 1919969); further: nearly all actives have a fitted effect of over 35% in size
[3] = target: Gonadotropin-releasing hormone receptor (Homo sapiens) (UniProt P30968); assay: Human gonadotropin-releasing hormone receptor (GnRHR) small molecule agonists, calcium flux assay in GnRHR-HEK293 cells (AID 1920063); further: nearly all actives have a fitted effect of over 35% in size
How it was run: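 Tox21-format agonist screen using human GnRHR-expressing HEK293 cells and a fluorescent calcium dye; kinetic 3-min fluorescence reading after compound addition, 15-point concentration series run in triplicate.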

[4] = target: KiSS-1 receptor (Homo sapiens) (UniProt Q969F8); assay: Human kisspeptin (KISS1R) small molecule agonists, calcium flux assay in KISS1R-HEK293 cells (AID 1920064; active means well fitted curve in the direction sought with a large enough effect in the repeat runs; an effect the other way counts as inactive or inconclusive)
How it was run: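 Intracellular calcium mobilization in KISS1R-HEK293 cells was recorded by fluorescence (Ex/Em 480/540) for 3 min following compound addition to cells pre-loaded 1 h with calcium dye.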

[5] = G protein-coupled receptor (GPCR) small molecule agonists, calcium flux assay: HEK293 wild type cell line counter screen (AID 1920065)
How it was run: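 In this agonist-mode screen, ATP is the positive control and DMSO the vehicle. Cells grow 18 h before a 1 h dye incubation at 37 C; signal is taken at Ex/Em 480/540 over 3 min.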

[6] = p53 small molecule agonists, cell-based qHTS assay with human liver microsomes (AID 1963577);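 further: p53 response element beta-lactamase reporter cells with liver microsomes plus NADPH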
How it was run: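 Steps: plate p53RE-bla cells, incubate 5 h at 37 C; add compound in DMSO; add microsomes (0.5 mg/mL final) and NADPH (0.5 mg/mL final); incubate 16 h at 37 C; add LiveBLAzer, 2 h RT; read fluorescence.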

[7] = p53 small molecule agonists, cell-based qHTS assay with rat liver microsomes (AID 1963578)
How it was run: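 Metabolic activation is supplied by rat liver microsomes with NADPH (each 0.5 mg/mL final). p53RE-bla cells incubate with compound 16 h at 37 C; reporter activity is measured by LiveBLAzer fluorescence.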

[8] = p53 small molecule agonists, cell-based qHTS assay with human liver microsomes: qHTS cell viability counter screen (AID 1963579); further: nearly all actives have a fitted effect of over 45% in size
How it was run: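 After the 460/530 nm beta-lactamase read, CellTiter-Glo was added to the same wells and luminescence measured after 30 min at room temperature, giving viability of p53RE-bla cells treated 16 h with compounds plus microsomes and NADPH.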

[9] = p53 small molecule agonists, cell-based qHTS assay with rat liver microsomes: qHTS cell viability counter screen (AID 1963580); further: nearly all actives have a fitted effect of over 45% in size
How it was run: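 In HCT-116 cells carrying a p53 response element-bla reporter, compounds were metabolically activated in situ by rat liver microsomes with NADPH over 16 h. Cell ATP content then served as the cytotoxicity measure.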

[10] = p53 small molecule agonists, cell-based qHTS assay: qHTS cell viability counter screen (AID 1963581); further: nearly all actives have a fitted effect of over 45% in size; further: potency means the concentration at half of the fitted maximal effect
How it was run: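 Compounds are pinned onto HCT-116 p53RE-bla cells and left 16 h at 37 C. Following the reporter FRET read, ATP is quantified by CellTiter-Glo luminescence after 30 min at room temperature.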

[11] = p53 small molecule agonists, cell-based qHTS assay (AID 1963582; active means well fitted activation curve with a large enough effect in the signal ratio in the repeat runs, not every such curve was filed as active; the % refers to the signal ratio)
How it was run: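 Agonist activity was scored from beta-lactamase FRET fluorescence in p53RE-bla cells treated 16 h at 37 C with compounds in DMSO, substrate incubation being 2 h at room temperature.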

[12] = target: 5-hydroxytryptamine receptor 2A (Homo sapiens) (UniProt P28223); assay: 5-hydroxytryptamine receptor 2A (HTR2A) small molecule antagonists, cell-based qHTS assay (AID 1963586); further: nearly all actives have a fitted effect of over 45% in size
How it was run: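 Antagonist-mode intracellular calcium assay: DOI (4 nM) added after 5 min compound pre-incubation at room temperature to dye-loaded HTR2A-CHO cells. Fluorescence followed for 3 min, sampled every second.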

[13] = target: 5-hydroxytryptamine receptor 2A (Homo sapiens) (UniProt P28223); assay: 5-hydroxytryptamine receptor 2A (HTR2A) small molecule agonists, cell-based qHTS assay (AID 1963587); further: nearly all actives have a fitted effect of over 30% in size
How it was run: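 HTR2A-CHO cells, plated 18 h at 37 C/5% CO2, dye-loaded 1 h at 37 C; compounds in DMSO added by pin tool (agonist mode). Intracellular calcium flux read as kinetic fluorescence on FDSS over 2 min at 1 s intervals.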

[14] = target: Muscarinic acetylcholine receptor M1 (Homo sapiens) (UniProt P11229); assay: Cholinergic receptor muscarinic 1 (CHRM1) small molecule antagonists, cell-based qHTS assay (AID 1963588); further: nearly all actives have a fitted effect of over 40% in size
How it was run: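 CHRM1-CHO calcium-flux assay, antagonist mode. Cells were seeded 18 h, dye-loaded 1 h at 37 C and given compound for 5 min at RT, then acetylcholine was added at 50nM. FDSS fluorescence was read 3 min; 15 concentrations, three runs.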

[15] = target: Muscarinic acetylcholine receptor M1 (Homo sapiens) (UniProt P11229); assay: Cholinergic receptor muscarinic 1 (CHRM1) small molecule agonists, cell-based qHTS assay (AID 1963589); further: nearly all actives have a fitted effect of over 35% in size
How it was run: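 Stable CHRM1-CHO cells (human receptor) were incubated 18 h, dye-loaded for 1 h at 37 C and exposed to test compounds for agonist activity, with calcium-dependent fluorescence followed kinetically.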

[16] = cAMP Responsive Elements (CRE) small molecule agonists, cell-based qHTS assay (AID 1963590)
How it was run: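 FRET-based beta-lactamase readout (LiveBLAzer B/G, 2 h RT) quantified CRE activation in HEK 293T CRE-bla cells after 3 h treatment with DMSO-dissolved compounds.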

[17] = cAMP Responsive Elements (CRE) small molecule antagonists, cell-based qHTS assay (AID 1963591; active means well fitted inhibition curve with a large enough effect in the signal ratio in the repeat runs, not every such curve was filed as active; the % refers to the signal ratio)
How it was run: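 qHTS in CRE-bla HEK 293T cells: compound in DMSO, then 0.25 uM NKH477 (final), 3 h at 37 °C/5% CO2; beta-lactamase FRET read-out after 2 h substrate incubation.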

[18] = target: D(2) dopamine receptor (Homo sapiens) (UniProt P14416); assay: Dopamine D2 receptor (DRD2) small molecule agonists, cell-based qHTS assay (AID 1963594); further: nearly all actives have a fitted effect of over 35% in size
How it was run: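 HEK293 cells stably expressing DRD2 were cultured 24 h at 37 C, then given Ro20-1724 (0.1 mM final) and compounds for 10 min at room temperature. NKH477 (200nM) was then added for 30 min. cAMP was read by HTRF.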

[19] = target: D(2) dopamine receptor (Homo sapiens) (UniProt P14416); assay: Dopamine D2 receptor (DRD2) small molecule antagonists, cell-based qHTS assay (AID 1963595; active means well fitted inhibition curve with a large enough effect in the signal ratio in the repeat runs, with a control signal flat; the % refers to the signal ratio)
How it was run: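 DRD2-HEK293; 0.1 mM Ro20-1724; cpd 10 min RT; NKH477 200 nM + quinpirole 12 nM, 30 min RT; HTRF cAMP (cAMP-d2/anti-cAMP cryptate), 665/620 nm ratio after 1 h.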

[20] = target: Beta-2 adrenergic receptor (Homo sapiens) (UniProt P07550); assay: Adrenergic beta2 receptor (ADRB2) small molecule antagonists, cell-based qHTS assay (AID 1963592); further: series mostly up to about 92 µM; nearly all actives have a fitted effect of over 50% in size
How it was run: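 Cells (CHO, stable ADRB2 overexpression) incubated 18-20hr at 37C; compounds added from DMSO; agonist mix (1nM isoproterenol, 100uM IBMX, 25uM Ro-20-1724) added; 0.5hr RT; d2-cAMP and anti-cAMP-cryptate added; 1hr RT; 665/615 nm read.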

Sequence of KiSS-1 receptor (Homo sapiens) (Q969F8 whole entry, looked up): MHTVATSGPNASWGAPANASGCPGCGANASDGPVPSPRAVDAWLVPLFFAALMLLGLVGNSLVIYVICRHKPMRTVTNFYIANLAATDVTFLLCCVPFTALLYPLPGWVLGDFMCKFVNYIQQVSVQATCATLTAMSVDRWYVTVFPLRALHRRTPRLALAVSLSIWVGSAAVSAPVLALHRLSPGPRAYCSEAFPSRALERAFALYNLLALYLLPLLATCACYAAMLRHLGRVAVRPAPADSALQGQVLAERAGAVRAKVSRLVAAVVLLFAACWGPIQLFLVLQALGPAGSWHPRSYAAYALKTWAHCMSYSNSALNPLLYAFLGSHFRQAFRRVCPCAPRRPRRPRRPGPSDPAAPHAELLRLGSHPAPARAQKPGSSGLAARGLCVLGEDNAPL
Sequence of Muscarinic acetylcholine receptor M1 (Homo sapiens) (P11229 whole entry, looked up): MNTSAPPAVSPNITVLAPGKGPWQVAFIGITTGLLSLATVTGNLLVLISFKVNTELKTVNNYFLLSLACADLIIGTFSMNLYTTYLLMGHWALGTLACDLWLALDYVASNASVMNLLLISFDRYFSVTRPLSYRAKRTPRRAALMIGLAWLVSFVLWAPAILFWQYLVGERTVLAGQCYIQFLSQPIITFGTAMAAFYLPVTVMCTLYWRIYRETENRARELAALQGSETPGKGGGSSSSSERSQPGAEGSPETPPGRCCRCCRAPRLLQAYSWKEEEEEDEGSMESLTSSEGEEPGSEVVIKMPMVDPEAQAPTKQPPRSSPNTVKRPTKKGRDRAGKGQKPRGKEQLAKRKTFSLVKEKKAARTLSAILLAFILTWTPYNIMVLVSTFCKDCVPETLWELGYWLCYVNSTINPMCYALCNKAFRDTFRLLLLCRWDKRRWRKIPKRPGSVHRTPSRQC
Sequence of 5-hydroxytryptamine receptor 2A (Homo sapiens) (P28223 whole entry, looked up): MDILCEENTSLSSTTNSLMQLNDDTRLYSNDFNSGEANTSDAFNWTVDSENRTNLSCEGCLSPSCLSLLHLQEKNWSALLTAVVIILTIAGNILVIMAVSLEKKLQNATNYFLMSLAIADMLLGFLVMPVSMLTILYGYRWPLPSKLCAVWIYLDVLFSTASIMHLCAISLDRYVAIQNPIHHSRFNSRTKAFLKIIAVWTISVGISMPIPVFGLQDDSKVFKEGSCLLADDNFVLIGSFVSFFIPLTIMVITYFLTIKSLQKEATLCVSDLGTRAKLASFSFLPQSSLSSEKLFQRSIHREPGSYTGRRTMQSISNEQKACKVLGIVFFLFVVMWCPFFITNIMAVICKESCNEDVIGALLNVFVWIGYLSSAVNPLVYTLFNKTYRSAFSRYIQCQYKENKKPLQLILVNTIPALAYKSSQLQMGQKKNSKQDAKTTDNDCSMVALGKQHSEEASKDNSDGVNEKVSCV
Sequence of Gonadotropin-releasing hormone receptor (Homo sapiens) (P30968 whole entry, looked up): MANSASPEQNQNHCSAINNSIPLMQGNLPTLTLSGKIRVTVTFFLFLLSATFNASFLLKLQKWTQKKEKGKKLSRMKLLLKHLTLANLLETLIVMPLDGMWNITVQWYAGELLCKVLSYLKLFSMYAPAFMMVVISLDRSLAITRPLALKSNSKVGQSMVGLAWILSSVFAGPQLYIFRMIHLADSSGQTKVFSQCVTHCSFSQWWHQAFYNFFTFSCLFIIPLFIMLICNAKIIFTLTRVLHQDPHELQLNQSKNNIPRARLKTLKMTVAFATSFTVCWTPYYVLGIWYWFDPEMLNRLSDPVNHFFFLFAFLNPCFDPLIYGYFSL
Sequence of D(2) dopamine receptor (Homo sapiens) (P14416 whole entry, looked up): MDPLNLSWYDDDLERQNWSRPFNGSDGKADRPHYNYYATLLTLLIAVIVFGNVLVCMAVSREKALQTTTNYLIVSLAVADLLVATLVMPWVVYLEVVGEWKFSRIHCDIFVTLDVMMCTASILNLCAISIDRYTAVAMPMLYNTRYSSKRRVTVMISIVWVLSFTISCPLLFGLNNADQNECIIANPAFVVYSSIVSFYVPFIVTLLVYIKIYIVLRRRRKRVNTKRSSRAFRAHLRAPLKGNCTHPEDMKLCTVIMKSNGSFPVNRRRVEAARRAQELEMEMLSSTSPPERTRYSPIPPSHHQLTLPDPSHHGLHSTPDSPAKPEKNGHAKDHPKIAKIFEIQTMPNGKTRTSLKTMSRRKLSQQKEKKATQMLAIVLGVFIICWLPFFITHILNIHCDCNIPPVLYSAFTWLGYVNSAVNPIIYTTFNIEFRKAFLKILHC
Sequence of Beta-2 adrenergic receptor (Homo sapiens) (P07550 whole entry, looked up): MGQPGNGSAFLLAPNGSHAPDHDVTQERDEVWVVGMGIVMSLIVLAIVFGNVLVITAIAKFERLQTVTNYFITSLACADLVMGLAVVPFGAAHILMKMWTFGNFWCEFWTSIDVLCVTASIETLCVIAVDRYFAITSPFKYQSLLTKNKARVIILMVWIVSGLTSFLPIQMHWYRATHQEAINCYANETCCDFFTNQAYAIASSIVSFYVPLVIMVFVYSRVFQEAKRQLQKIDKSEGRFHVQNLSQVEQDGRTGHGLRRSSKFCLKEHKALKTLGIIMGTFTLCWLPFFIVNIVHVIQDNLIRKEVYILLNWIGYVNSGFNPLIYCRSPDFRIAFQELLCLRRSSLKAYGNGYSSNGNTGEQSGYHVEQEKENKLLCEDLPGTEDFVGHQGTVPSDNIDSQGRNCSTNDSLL

SMILES	Potency [1]	Potency [2]	Potency [3]	Potency [4]	Potency [5]	Potency [6]	Potency [7]	Potency [8]	Potency [9]	Potency [10]	Potency [11]	Potency [12]	Potency [13]	Potency [14]	Potency [15]	Potency [16]	Potency [17]	Potency [18]	Potency [19]	Potency [20]
CCOC(=O)O[C@]1(C(=O)OCCl)CC[C@H]2[C@@H]3CCC4=CC(=O)C=C[C@]4(C)[C@H]3[C@@H](O)C[C@@]21C	inactive	inactive	inactive	inactive	inactive	inactive	inactive	inactive	inactive	inactive	inactive	inactive	inactive	inactive	inactive	inactive	inactive	inactive	inactive	–
Cc1ccc(S(=O)(=O)NC(=O)NC2CCCC2)cc1	inactive	inactive	inactive	inactive	inactive	inactive	inactive	inactive	inactive	inactive	inactive	inactive	inactive	inactive	inactive	inactive	inactive	inactive	inactive	–
O=C(O)c1ccccc1[N+](=O)[O-]	inactive	inactive	inactive	inactive	inactive	inactive	inactive	inactive	inactive	inactive	inactive	inactive	inactive	inactive	inactive	inactive	inactive	–	inactive	inactive
O=C(O)CNc1ccccc1	inactive	inactive	inactive	inactive	inactive	inactive	inactive	inactive	inactive	inactive	inactive	inactive	inactive	inactive	inactive	inactive	–	inactive	inactive	inactive
CCOCCOCCOCC	inactive	inactive	inactive	inactive	inactive	inactive	inactive	inactive	inactive	inactive	inactive	inactive	inactive	inactive	inactive	inactive	–	inactive	–	inactive
N[C@H]1C(O)O[C@H](CO)[C@@H](O)[C@@H]1O (some centres undefined)	inactive	inactive	inactive	inactive	inactive	inactive	inactive	inactive	inactive	inactive	inactive	inactive	inactive	inactive	inactive	inactive	inactive	–	inactive	–
CCC(C)C(=O)OCCc1ccccc1 (centres undefined)	inactive	inactive	inactive	inactive	inactive	inactive	inactive	inactive	inactive	inactive	inactive	inactive	inactive	inactive	inactive	inactive	–	inactive	inactive	inactive
COc1ccc(C)cc1	inactive	inactive	inactive	inactive	inactive	inactive	inactive	inactive	inactive	inactive	inactive	inactive	inactive	inactive	inactive	inactive	inactive	–	inactive	inactive
CC(C)(CCC(=O)O)C(=O)O	inactive	inactive	inactive	inactive	inactive	inactive	inactive	inactive	inactive	inactive	inactive	inactive	inactive	inactive	inactive	inactive	inactive	–	inactive	inactive
O=C(O)C(=O)Nc1cccc(-c2nn[nH]n2)c1	inactive	inactive	inactive	inactive	inactive	inactive	inactive	inactive	inactive	inactive	inactive	inactive	inactive	inactive	inactive	inactive	inactive	inactive	inactive	–
CC[N+](C)(C)c1cccc(O)c1	inactive	inactive	inactive	inactive	inactive	inactive	inactive	inactive	inactive	inactive	inactive	inactive	inactive	inactive	inactive	inactive	inactive	–	inactive	–
Cc1ccc(C2OC[C@@H]3OC(c4ccc(C)cc4)O[C@H]([C@H](O)CO)[C@@H]3O2)cc1 (some centres undefined)	inactive	inactive	inactive	inactive	inactive	inactive	inactive	inactive	inactive	inactive	inactive	inactive	inactive	inactive	inactive	inactive	inactive	inactive	inactive	–
CCNc1cc(O)ccc1C	inactive	inactive	inactive	inactive	inactive	inactive	inactive	inactive	inactive	inactive	inactive	inactive	inactive	inactive	inactive	inactive	–	inactive	–	inactive
CCN(Cc1cccc(S(=O)(=O)O)c1)c1ccccc1	inactive	inactive	inactive	inactive	inactive	inactive	inactive	inactive	inactive	inactive	inactive	inactive	inactive	inactive	inactive	inactive	–	inactive	–	inactive
C=CC(=O)O[C@H]1C[C@@H]2CC[C@@]1(C)C2(C)C	inactive	inactive	inactive	inactive	inactive	inactive	inactive	inactive	inactive	inactive	inactive	inactive	inactive	inactive	inactive	inactive	inactive	–	inactive	inactive
Nc1cc([N+](=O)[O-])ccc1O	inactive	inactive	inactive	inactive	inactive	inactive	inactive	inactive	inactive	inactive and 362 nM (active)	inactive	inactive	inactive	inactive	inactive	inactive	inactive	inactive	inactive	–
